Laboratory results reported in the supplement of paper PMC6555819.

Assays:
Experiment in all cases: PBM binding z-score (relative to random genomic background probes); higher = stronger binding; sequences stand for … in GC…GCGATTGACAGCGTAGAATGAAGG
[1] = test system: RARb homodimer (NR concentration 270 nM)
Outline: (§1)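 Custom Agilent 4×180K protein-binding microarrays carried double-stranded probes, each with a 34-nt variable region. These regions held direct-repeat seeds, single-nucleotide variants, half-site ablations and random human genomic background sequences. Ligand-free nuclear receptor dimers were incubated on the arrays for 1 h, antibodies against each partner (one per run) detected binding, and scanned fluorescence was regression-normalized. Binding z-scores take the random background probes as reference.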

[2] = test system: RARg:RXRa (NR concentration 270 nM, RXRa partner concentration 90 nM)
Outline: as §1

[3] = test system: RARg homodimer (NR concentration 270 nM)
Outline: as §1

[4] = test system: RXRa DBDmut IVT, anti-RXR (DBD mutation: RXRa K156A/R161A, NR concentration 90 nM)
Outline: as §1

[5] = test system: RXRa homodimer (NR concentration 180 nM)
Outline: as §1

[6] = test system: THRa:RXRa (NR concentration 90 nM, RXRa partner concentration 90 nM)
Outline: as §1

[7] = test system: THRa homodimer (NR concentration 90 nM)
Outline: as §1

[8] = test system: VDR homodimer (NR concentration 270 nM)
Outline: as §1

Row | Sequence | PBM binding z-score [1] | PBM binding z-score [2] | PBM binding z-score [3] | PBM binding z-score [4] | PBM binding z-score [5] | PBM binding z-score [6] | PBM binding z-score [7] | PBM binding z-score [8]
1 | CCCTACGGGTCACGAGGTTATAGCACGACGAGCG | 4.13 | 6.2 | 5.6 | 1.19 | 7.45 | 3.59 | 1.02 | 1.66
2 | ATCGAAAGATCGAAGGTGAGTATACCCACCCGAA | -0.186 | 0.34 | 0.489 | -0.722 | 0.765 | 0.17 | -0.601 | -0.259
3 | CCTTACGCGTCACTCCAGGTTATAGCATCGGAGT | 0.704 | 0.409 | 0.416 | 0.6 | 0.294 | 2.62 | 1.07 | 0.782
4 | ACTTACGGGTCAACGAGGTTCTAGCACGCGTATA | 3.24 | 5.08 | 4.31 | 2.18 | 5.1 | 3.34 | 0.629 | 2.01
5 | GGTAGTTGGTCAGTAAAAGGTCACACACCGGTCG | 5.4 | 5.49 | 4.84 | -0.0829 | 5.45 | 3.72 | 2.3 | 2.2
6 | TGAATGAGGTTAGAGATCAGGGAACGTGGCGTCG | 0.675 | 1.04 | 0.944 | -0.0534 | 1.71 | 1.39 | 0.0858 | -0.315
7 | GCATATAGGTAATACATGGTGAAAGTCCGATTGT | -0.181 | 0.00391 | 0.437 | 0.319 | 0.441 | 0.327 | -0.218 | 0.32
8 | TCATATAGGTAAAGTTGAAAGTCGAACGATATGA | 0.521 | 0.699 | 0.882 | 1.02 | 1.15 | 0.311 | -0.665 | 0.121
9 | CCTACTGGGCCTAGGTCATTGATCAGTCAAAGCA | 2.06 | 2.02 | 1.46 | -0.592 | 1.34 | 2.07 | 0.765 | 0.74
10 | CGTTCAAGGTCAGCAGGTCAGTGAAAGCGACGTG | 5.45 | 6.75 | 7.14 | 3.31 | 5.46 | 4.18 | 3.13 | 2.25
11 | AGTCAAAGTTCACTAGGTAAAGTAAGATTCAGCT | 3.32 | 4.93 | 5.48 | 4.25 | 4.02 | 1.75 | 0.0953 | 3.61
12 | CGAACTAGGTCATACAGGACAGTGAATACATTGA | 2.68 | 3.77 | 4.03 | 2.32 | 2.68 | 2.83 | 1.2 | 1.57
13 | TCGAGTAGGTTAGTCGGGGCAATCAGCCAACATA | 0.889 | 0.0718 | 0.25 | 0.255 | 0.0944 | 2.38 | -0.198 | -0.417
14 | ATTATTAGTTGAGACGAGGGCAACCGATAGGTTG | 1.64 | 1.02 | 1.18 | 0.511 | 0.708 | 2.79 | 0.878 | 1.63
15 | GGAACGAGGGCAGGTTGATAGCAGAGTTTGATGG | 1.3 | 0.763 | 1.26 | 0.971 | 0.496 | 0.552 | 0.392 | 1.16
16 | TCTCGTTGGTCACGGAGGTCACACACGACGGGTA | 4.68 | 4.95 | 4.91 | 0.929 | 4.39 | 3.73 | 2.29 | 2.98
17 | CCTAGCAGGCCAATCTGGGTCACTGAAGGCTTGA | 2.38 | 1.15 | 1.38 | 0.114 | 0.872 | 3.79 | 0.399 | -0.314

Row | Sequence | PBM binding z-score [1] | PBM binding z-score [2] | PBM binding z-score [3] | PBM binding z-score [4] | PBM binding z-score [5] | PBM binding z-score [6] | PBM binding z-score [7] | PBM binding z-score [8]
18 | CCTAGCAGCCCAATCTGGGTCACTCAAGGCTTGA | 1.77 | 0.615 | 0.301 | -0.241 | 0.56 | 2.28 | 0.424 | -0.324
19 | ATATGTTGGTTACATCCGGGTCATTCAGGCTATG | 2.54 | 1.79 | 1.29 | 0.674 | 2.18 | 3.16 | 2.45 | 2.26
20 | ACCTCTAGGTAAAAGTTCAGTGAATCCCGAGGAT | 2.22 | 1.17 | 1.56 | 0.969 | 1.22 | 0.914 | -0.324 | 1.21
21 | CGTCCAAGGTCATAGGAGGTCAGTCAAGACAGAT | 5.57 | 6.78 | 7.57 | 3.37 | 6.76 | 5.43 | 3.34 | 4.33
22 | CCTAGCAGGCCAATCCGGGTCACTCAAGGCTTGA | 2.35 | 1.67 | 1.42 | 0.0497 | 1.65 | 4.38 | 1.72 | 0.638
23 | TCTGCTAGGTCAACGATGGTCATCTAATCTGCTA | 3.5 | 4.05 | 4.69 | 1.07 | 2.9 | 3.45 | 0.805 | -0.118
24 | CCTAGTTGGTCAGGACGTCACACACCGGATATGA | 0.767 | 0.464 | 0.776 | 0.386 | 0.296 | 0.673 | 1.03 | 0.558
25 | CAAACTAGGTCACCGGCAGGTCAAAGTCCGCATG | 5.08 | 7.9 | 7.05 | 2.05 | 6.42 | 4.37 | 3.02 | 2.72
26 | GCTGCTAGGTCGGGTTGGTCAGCTAACGGGTACG | 0.957 | 0.215 | 0.167 | -0.0966 | 0.0101 | 0.409 | 0.283 | 0.431
27 | CGAACTAGGTCAGAACAGGACAGTGCAGGATGAT | 2.14 | 2.44 | 3.46 | 0.591 | 1.26 | 3.38 | 0.224 | 0.113
28 | CGTCCAAGGTAAAAGGTCAGTGAAGAGATGACGG | 4.88 | 4.86 | 5.11 | 0.584 | 5.53 | 3.28 | 0.539 | 0.435
29 | ATCTCAAGGTAAAGATAGTTCAGTGAATGCAAAT | 0.976 | 1.03 | 1.11 | 0.292 | 0.564 | 1.53 | 0.311 | 0.351
30 | ATCTCTAGGTAACAAGTTCCGTGAAAGAGAGGAC | 0.549 | 0.357 | 0.586 | -0.202 | 0.164 | 0.983 | 0.899 | 0.475
31 | TCATATAGGTTAACAGGTGAAAGTCCGTAAGTTA | 1.85 | 2.13 | 1.57 | 1.53 | 2.09 | 1.39 | 0.525 | 0.443
32 | CGTCCAAGGTCAAAGGTCAGTGATGAGATGACGG | 5.76 | 8.67 | 7.8 | 3.72 | 10.1 | 4.87 | 3.03 | 4.03
33 | ACTATTAGTTGACTTAGAGCAACCGATACGACGC | -0.15 | 0.294 | 0.597 | 0.671 | 0.318 | 0.0226 | 0.0225 | -0.0313
34 | GCGAGTGGGGCAAAGCAGGTTACCATAAGGTTGG | 1.29 | 0.324 | 0.332 | -0.292 | 0.339 | 2.93 | 0.0981 | -0.134
